An excerpt weighted towards active compounds, which were near 5.4% of everything screened.
CtBP-E1A inh = qHTS Assay for Inhibitors of the CtBP/E1A Interaction; AlphaScreen GST-E1A/His-CtBP binding, 1536-well; hits give low values; activity change, % (no concentration beside the values); CtBP / adenovirus E1A interaction (AlphaScreen); 0.49% of 340,000 active; in the data active = activity change below about -65%; inconclusive = mostly about -30% to -63%; also: % is scaled to controls: 0 for no effect and ±100 for the full control effect
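AlphaScreen with 125 nM GST-E1A and 125 nM His-CtBP (5X stocks) in Tris pH 8.0, 300 mM NaCl, BSA, Tween 20, TCEP. Compounds preincubated 2 h at 37 deg C, then glutathione donor/nickel acceptor beads added for 1 h at 37 deg C in dark.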
Six1-Eya2 blk = qHTS Assay for Inhibitors of the Six1/Eya2 Interaction. AlphaScreen GST-Six1/His-Eya2 binding, biochemical; hits give low values. activity change, % (concentration not given with the values). Homeobox protein SIX1 (Homo sapiens) + Protein phosphatase EYA2 (Homo sapiens), …. 0.56% of 360,000 active; in the data active = activity change below about -65%; inconclusive = mostly about -30% to -63%; also: % is scaled to controls: 0 for no effect and ±100 for the full control effect
Target sequence (O00167 whole entry, looked up): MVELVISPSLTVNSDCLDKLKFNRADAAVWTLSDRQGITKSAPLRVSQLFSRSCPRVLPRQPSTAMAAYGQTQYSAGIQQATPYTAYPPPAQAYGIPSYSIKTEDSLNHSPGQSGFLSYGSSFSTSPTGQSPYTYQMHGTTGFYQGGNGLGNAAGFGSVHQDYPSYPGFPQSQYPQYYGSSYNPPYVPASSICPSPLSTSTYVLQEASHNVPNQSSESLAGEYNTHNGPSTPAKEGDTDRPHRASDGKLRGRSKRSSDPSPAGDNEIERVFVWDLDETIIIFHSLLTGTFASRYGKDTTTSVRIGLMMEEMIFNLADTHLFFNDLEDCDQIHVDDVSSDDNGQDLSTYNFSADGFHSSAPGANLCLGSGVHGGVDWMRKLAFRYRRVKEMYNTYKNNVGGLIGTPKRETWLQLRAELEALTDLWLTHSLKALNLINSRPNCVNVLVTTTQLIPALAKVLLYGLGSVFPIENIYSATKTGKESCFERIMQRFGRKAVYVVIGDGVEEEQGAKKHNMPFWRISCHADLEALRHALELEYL
Target sequence (Q15475 whole entry, looked up): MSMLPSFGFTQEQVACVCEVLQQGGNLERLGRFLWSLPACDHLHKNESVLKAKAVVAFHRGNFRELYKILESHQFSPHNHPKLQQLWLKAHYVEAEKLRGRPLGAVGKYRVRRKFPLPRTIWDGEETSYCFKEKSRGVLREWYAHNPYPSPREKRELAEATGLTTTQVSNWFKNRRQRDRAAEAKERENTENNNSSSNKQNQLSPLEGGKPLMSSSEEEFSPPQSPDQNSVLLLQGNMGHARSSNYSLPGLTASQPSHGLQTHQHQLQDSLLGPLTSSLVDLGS
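AlphaScreen luminescence read after one hour at 37 °C in darkness. Pin-transferred compounds met GST-Six1 and His-Eya2 protein (5X stock 250 nM/500 nM) plus glutathione donor and Ni-chelate acceptor beads (5X, 50 ug/mL).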
p53 reactivator = qHTS assay for re-activators of p53 using a Luc reporter; AID 504706, 2011; H1299 p53-A138V BP100-luciferase reporter, luminescence, 24 h; Potency, µM (titrated, usually from 92.2 µM), without a hit: at the highest dose activity change, positive = activation, actives largely listed as activators; 0.063% of 320,000 active; also: potency is read from the fitted curve at half-maximal effect; % of control where 0% means no effect; nearly all actives have a fitted effect of over 45% in size
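p53-null H1299 cells stably carrying temperature-sensitive p53-A138V and a BP100-luciferase reporter were pinned with compounds (4-point, 1:5 series) and held 24 hrs at 37 deg C. Luminescence was read 10 min after detection reagent.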
RORg inh = qHTS for inhibitors of ROR gamma transcriptional activity | Nuclear receptor ROR-gamma (Mus musculus), P51450 | Drosophila S2 Gal4-RORgamma UAS-luciferase reporter, 20 h | Potency, µM (series often up to 53.6 µM), without a hit: top-dose activity change, negative = inhibition, actives largely listed as inhibitors | 5.4% of 310,000 active | AID 2551, 2010; also: potency is read from the fitted curve at half-maximal effect; % is scaled to controls: 0 for no effect and ±100 for the full control effect; nearly all actives have a fitted effect of over 60% in size
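Read-out: Photinus luciferase luminescence; inhibitors lower reporter signal. Insect Schneider cells with Gal4-ROR gamma fusion under metallothionein promoter, UAS reporter; 700 uM final copper sulfate induction, 20 hr, ambient temperature.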
Gal4-VP16 FLuc = VP16 counterscreen qHTS for inhibitors of ROR gamma transcriptional activity; AID 2546, 2010; Drosophila S2 Gal4-VP16 UAS-luciferase, luminescence, 20 h; 3.5% of 310,000 active; Potency, µM (top dose mostly 53.6 µM), for the others: at the highest dose activity, negative = inhibition, actives largely listed as inhibitors;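 also: Gal4-VP16 expression switched on by copper sulfate through the metallothionein promoter; potency is read from the fitted curve at half-maximal effect; % is scaled to controls: 0 for no effect and ±100 for the full control effect; nearly all actives have a fitted effect of over 50% in size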
Starred values were filed as active, the others as inactive; ? = inconclusive; . = no result shown; [ ] = dose if it differs, or a comment. Unless noted, calls follow the shape of the dose curve; as a rule, active = well fitted curve in the direction sought with a large enough effect; inconclusive = small, poorly fitted or top-dose-only effect, or another doubt; inactive = no such curve, though single readings can be large; an effect the other way counts as inactive or inconclusive.

SMILES	CtBP-E1A inh	Six1-Eya2 blk	p53 reactivator	RORg inh	Gal4-VP16 FLuc
Cc1cc(C)c2cc(CN(Cc3ccco3)C(=S)NCC3CCCO3)c(=O)[nH]c2c1 (stereo not drawn)	-4	-13	-3%	25%	-6%
Cc1cc(Cl)ccc1NC(=O)/C=N/O	.	5	-2%	0%	-2%
O=C(c1csnn1)N1CCC2(CCCN(c3ccncc3)C2)CC1	.	.	.	-18%	-1%
CCCn1nnnc1NC(=O)COc1ccc(CC)cc1	-10	-11	0%	10µM*	11µM*
COc1ccc(CNC(=O)Cc2nn(C)c(=O)c3ccccc23)cc1	4	2	-4%	?	8.9µM*
CC1CCN(C(=O)c2cc3c(ccc4ccccc43)o2)CC1	1	12	?	4.5µM*	10µM*
Cc1ccc(C(C#N)c2ccc3c(C(F)(F)F)cc(C(F)(F)F)nc3n2)cc1 (stereo not drawn)	?	?	?	21%	-26%
COC(=O)[C@@H]1CC[C@H](C)[C@@H](c2ccc(C)cc2)N1C(=O)c1ccc(/C=N\OCC[C@@H]2C=C[C@H](OC(C)=O)[C@H](COC(C)=O)O2)cc1	.	.	.	17%[10 µM]	4%[10 µM]
Oc1ccc(Nc2nc(-c3ccccc3F)nc3ccccc23)cc1	-2	-11	4%	-4%	1%
O=C(N/N=C/c1cccs1)c1cncc(Br)c1	-11	-19	-2%	1µM*	2µM*
CCC(=O)Nc1ccc(NC(=O)c2cc3ccccc3o2)c(OC)c1	-14	1	14%	?	?
C/C(=N\NC(=O)c1cccc(N/N=C(\C)c2ccccc2)c1)c1ccccc1	-8	-23	?	?	?
COc1ccccc1C1=NN(C(=O)c2ccccc2)C(c2ccc(Br)cc2)C1 (stereo not drawn)	-1	1	-1%	0%	?
O=C(COc1cccc2ccccc12)NNC(=O)c1cnccn1	10	-26	2%	13µM*	?
Cc1nc(C)c(C(=O)NCc2ccc(Cl)cc2)o1	0	3	-3%	38%	?
Cc1ccc(-c2cc3c(N=O)c4ccccc4c-3n[nH]2)cc1	-13	-2	-6%	10µM*	?
CCCC/C=C/C(NC(=O)c1ccco1)c1ccccc1 (stereo not drawn)	.	.	.	24%	11%
CCN(C(=O)COC(=O)CNC(=O)c1ccc(C)cc1)c1c(N)n(Cc2ccccc2)c(=O)[nH]c1=O	2	0	-4%	.	.
CCOc1ccc(NS(=O)(=O)c2ccc(C(=O)N3CCN(C(C)=O)CC3)cc2)cc1	2	3	-27%	?	20µM*
O=C(NCc1cccnc1)NC(=O)c1ccc(Cl)cc1	6	9	?	27%	3%
COc1ccccc1Nc1nc(N)nc(CN2CCC(C)CC2)n1	-13	-17	-4%	?	-6%[10 µM]
CCCCCCCCCCCCC/C=C\[C@@H](O)[C@H](CO)NC(C)=O	.	.	.	12%	-3%
O=[n+]1ccn([O-])c2ccccc21	.	.	.	0%	2%
Cc1nn(C)c(C)c1CN(C)S(=O)(=O)c1ccc2ccccc2c1	-5	5	-3%	?	5µM*
CNC1=C(N(C(C)=O)c2ccc(Br)cc2)C(=O)c2ccccc2C1=O	0	13	-40%	5.6µM*	13µM*
SMILES	CtBP-E1A inh	Six1-Eya2 blk	p53 reactivator	RORg inh	Gal4-VP16 FLuc
Cc1ccc2cc(CN(CC3CCCO3)C(=O)NC3CCCCC3)c(=O)[nH]c2c1C (stereo not drawn)	12	2	3%	3.2µM*	?
CCC(=O)NCCc1nc2ccccc2n1Cc1ccc(C)cc1	3	3	13%	1%	-6%
N#CC1=C(N)Oc2n[nH]c(-c3cccnc3)c2C1c1cc(F)ccc1F (stereo not drawn)	17	6	0%	5%	-6%[10 µM]
CCCCCC(=O)Nc1nnc(CCc2ccccc2)s1	5	0	.	13µM*	?
NS(=O)(=O)c1ccc(NC(=S)NC(=O)c2ccc3c(c2)OCO3)cc1	0	1	3%	?	?
Cc1ccc(-c2sc(C(=O)NN)c(C)c2C#N)cc1	9	3	0%	4.5µM*	7.1µM*
Cc1ccccc1NC(=S)N(Cc1cccnc1)Cc1ccccc1Cl	-8	-2	-1%	2.2µM*	-16%
CC(=O)c1ccc(NC(=S)Nc2ccc3[nH]c(=O)[nH]c3c2)cc1	.	3	-2%	0%	5%
Cc1ccc(NC(=S)N2CCN(c3ncccn3)CC2)c(C)c1	-6	-7	4%	35µM*	?
CC1(C(=O)Nc2cccc(C#N)c2)CCN1C(=O)c1ccccc1CCc1ccccc1 (stereo not drawn)	0	-1	.	.	.
O=C(CNc1ccccc1)N/N=C/c1ccc2c(c1)OCO2	.	-8	?	35%	5%
O=C(Nc1cccnc1)c1cn(-c2ccccc2)nc1-c1cccs1	12	-9	10%	?	4%
COc1cccc(-c2c(C(=O)N/N=C(\C)c3ccco3)nnn2-c2nonc2N)c1	.	-13	-2%	4%	23%
CC(NS(=O)(=O)c1ccc(Br)s1)c1ccccc1 (stereo not drawn)	.	10	-4%	-1%	2%
O=S(=O)(Nc1cccc2cccnc12)c1ccc(S(=O)(=O)N2CCCC2)cc1	-90*	-76*	4%	2.5µM*	5µM*
COc1cccc(N=Nc2ccc3ccccc3c2O)c1	.	-82*	39%	8.9µM*	?
CCOc1cc(/C=N/Nc2nn3cnnc3c3ccccc23)ccc1O	-67*	-88*	0%	-31%	-19%
CCC(CC)c1nnc(NC(=O)c2ccc3ccccc3n2)s1	-7	0	?	3.5µM*	10µM*
Cc1onc(-c2ccccc2)c1C(=O)N/N=C(\N)COc1ccc(Cl)cc1	-8	-4	-7%	1µM*	1.3µM*
c1ccc(Cc2nc3ccccc3n2Cc2ccccc2)cc1	0	1	-10%	?	18µM*
O=C(c1ccc(=O)[nH]c1)N(c1ccccc1)C(CCc1ccccc1)c1nc2ccccc2[nH]1 (stereo not drawn)	-2	-9	.	.	.
CCC/C=C(\CCC)C(NC(=O)Oc1ccc(F)cc1)c1ccc(C(=O)OC)cc1 (stereo not drawn)	.	.	.	3%	-1%
Nc1nc(-c2ccccn2)nc(N)c1Cc1c(F)cccc1Cl	-92*	-79*	?	2.8µM*	11µM*
CCOC(=O)c1csc(NC(=O)c2cc3ccccc3o2)n1	4	7	-9%	3.2µM*	?
COCCNC(=O)CN(C(=O)CCC(=O)Nc1ccccn1)c1ccc(C)cc1C	0	2	.	-2%	-7%
O=C(O)c1ccc(Nc2c3ccccc3nc3ccccc23)cc1	-12	3	-4%	?	20µM*
